Only some compounds are listed: those with a hit (about 3.1% of all), similar ones and a draw of the others.
HIF-2a inh: HIF-2a reporter inhibitors, primary screen, luminescence, 786-0 RCC cells; inhibition, % at 18.8 µM; 360,000 compounds, 0.72% hits; 786-0 RCC cells HIF-2a reporter, luciferase luminescence, overnight; AID 624352, 2012;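 active means inhibition of the luminescence signal of 40% or more relative to plate controls, in a single-dose primary screen at 18.75 µM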
MITF TRPM1 inh: inhibitors of MITF-dependent TRPM1 promoter reporter, primary screen, cell-based, SK-MEL-5, single point, luciferase | SK-MEL-5 TRPM1 promoter luciferase, 24 h | inhibition, % at 12.5 µM | 330,000 compounds, 0.83% hits | AID 488899, 2010;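 active means mean inhibition across replicates of 60% or more, whatever share of single replicates reaches that level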
ABHD5-PLIN5 inh: ABHD5-PLIN5 interaction inhibitors, primary screen, cell lysate, split luciferase complementation, luminescence; 360,000 compounds, 0.78% hits; inhibition, % at 4 µM; Perilipin-5 (Homo sapiens) + 1-acylglycerol-3-phosphate O-acyltransferase ABHD5 (Homo …; Split G. princeps luciferase complementation, 4 h;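 active means inhibition above the mean inhibition across every tested compound plus 3 SD, cut at about 22% in these data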
Target sequence (Q00G26 whole entry, looked up): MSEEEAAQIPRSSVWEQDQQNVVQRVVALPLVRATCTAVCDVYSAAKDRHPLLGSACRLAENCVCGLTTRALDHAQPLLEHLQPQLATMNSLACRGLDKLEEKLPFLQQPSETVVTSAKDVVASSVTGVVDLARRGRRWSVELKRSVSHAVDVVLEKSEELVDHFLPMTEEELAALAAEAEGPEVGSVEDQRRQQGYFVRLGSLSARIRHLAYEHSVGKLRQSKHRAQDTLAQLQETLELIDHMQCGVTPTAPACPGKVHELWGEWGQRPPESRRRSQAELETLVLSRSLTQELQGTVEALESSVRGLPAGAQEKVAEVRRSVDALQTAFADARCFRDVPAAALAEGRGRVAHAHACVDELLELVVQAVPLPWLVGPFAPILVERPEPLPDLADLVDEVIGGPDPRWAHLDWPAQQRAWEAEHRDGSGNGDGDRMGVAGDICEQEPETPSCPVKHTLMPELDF
Target sequence (Q8WTS1 whole entry, looked up): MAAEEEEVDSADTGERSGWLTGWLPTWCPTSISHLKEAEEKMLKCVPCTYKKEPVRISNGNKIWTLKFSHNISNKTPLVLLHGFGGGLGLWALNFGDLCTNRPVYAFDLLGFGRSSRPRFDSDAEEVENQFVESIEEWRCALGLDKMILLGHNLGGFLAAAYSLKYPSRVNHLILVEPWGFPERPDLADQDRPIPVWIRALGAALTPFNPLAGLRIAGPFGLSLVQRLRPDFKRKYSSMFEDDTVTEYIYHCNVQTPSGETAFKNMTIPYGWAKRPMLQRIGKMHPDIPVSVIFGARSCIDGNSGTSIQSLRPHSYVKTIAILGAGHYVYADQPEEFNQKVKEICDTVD
Peg3 promoter: Peg3 promoter-driven luciferase inhibitors, primary screen, cell-based, HeLa, luciferase luminescence. inhibition, % at 20 µM. AID 588405, 2011. 360,000 compounds, 1.7% hits. HeLa PEG-Prom luciferase reporter, overnight;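 active means inhibition of at least 50% at 20 µM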
CF NFkB block: inhibitors of PAF-induced NF-kB signaling, primary screen, cell-based, GFP fluorescence, uHTS; KKLEB NF-kB-GFP reporter, GFP fluorescence overnight; inhibition, % at 5 µM; 360,000 compounds, 0.86% hits;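 active means at least 50% inhibition at 5 µM, scaled per plate between neutral and stimulator controls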;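 further: PAF is a Pseudomonas aeruginosa culture filtrate used as stimulus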
KKLEB cytotox: cytotoxicity in KKLEB CF airway cells, primary screen, cytotoxicity control for CF NF-kB inhibitor project, cell-based, uHTS, fluorescence assay plates; 360,000 compounds, 0.36% hits; AID 602141, 2011; activity change (cytotoxicity), % at 5 µM; KKLEB CF airway cells viability, ATPlite luminescence, overnight; stronger effect = lower value; cells stimulated with P. aeruginosa culture filtrate;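 active means corrected activity change at or below -50% at 5 µM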
ABHD5 PLIN5 conf: ABHD5-PLIN5 interaction inhibitors, confirmation, biochemical, luminescence | shares compounds with ABHD5-PLIN5 inh | inhibition, % at 4 µM | 2,200 compounds, 67% hits; in the data active means inhibition above about 23%
HNF4 split-luc: HNF4 dimerization inhibitors, counter-screen for ABHD5-PLIN5 interaction inhibitor project, biochemical, split-luciferase complementation, luminescence; 2,200 compounds, 77% hits; shares compounds with ABHD5-PLIN5 inh; inhibition, % at 4 µM;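 active means mean inhibition across replicate wells exceeding the computed hit threshold, cut at about 13% in these data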;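 further: light from luciferase halves that rejoin when HNF4 fusion proteins dimerize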
Large screens that a line does not name were inactive (follow-up assays come after a bar, where shown).

O=C(Nc1ccccn1)c1sc2cccc(F)c2c1Cl	none
Cc1cccc(NC(=O)CN2CCN(C(=O)c3cncn3-c3ccc(F)cc3)CC2)c1C	none
CCOc1ccccc1/C=C/c1nc2ccccc2[nH]c1=O	ABHD5-PLIN5 inh 27 | ABHD5 PLIN5 conf 50 | HNF4 split-luc 46
COc1cc(N(CCCn2cnc3c(SC)ncnc32)CCCn2cnc3c(SC)ncnc32)cc(OC)c1OC	none (no result: MITF TRPM1 inh)
S=C(NCc1ccncc1)Nc1ccc(Cl)c(Cl)c1	none
CCC(Oc1ccccc1)C(=O)Nc1cc(Cl)ccc1-n1cncn1 (stereo not given)	none
O=C(c1nc(SCc2ccc([N+](=O)[O-])cc2)n2ccccc12)C(F)(F)F	none
COc1ccc(CC(=O)Nc2cccc(-c3nnc(-c4cccc(C)c4)o3)c2)cc1OC	none
CC(CCc1ccccc1)NC(=O)CCNC(=O)Cn1ccc2ccccc2c1=O (stereo not given)	none
O=C(c1cccnc1)N1CCN(Cc2cccc(Br)c2)CC1	ABHD5-PLIN5 inh 24 | ABHD5 PLIN5 conf inactive | HNF4 split-luc inactive
CC(C)SC1=NC(C)(C)C=C(/C=C/c2ccc(Cl)cc2Cl)N1	ABHD5-PLIN5 inh 39 | ABHD5 PLIN5 conf 25 | HNF4 split-luc 31
CCN(CC)CCCN1C(=O)CSC1c1ccc([N+](=O)[O-])cc1 (stereo not given)	none
CC(=O)Nc1cccc(C(=O)/C=C/c2ccc(F)cc2)c1	ABHD5-PLIN5 inh 68, Peg3 promoter 107 | ABHD5 PLIN5 conf 88 | HNF4 split-luc 80
CCOC(=O)c1sc(NC(=O)c2cccs2)cc1C	none
CC1=C(C)CS(=O)N(c2ccc(S(N)(=O)=O)cc2)C1 (stereo not given)	ABHD5-PLIN5 inh 34 | ABHD5 PLIN5 conf 66 | HNF4 split-luc 89
NC1=NC(=O)/C(=C/c2cccs2)S1	none
COc1cc2c(cc1NC(=O)CC1SC(N3CCCC3)=NC1=O)oc1ccccc12 (stereo not given)	ABHD5-PLIN5 inh 29 | ABHD5 PLIN5 conf inactive | HNF4 split-luc inactive
CCC1CCCCN1Cc1nc(Cc2ccccc2Cl)no1 (stereo not given)	none
CCNC(=O)c1cc2c(c(-c3cccc(-c4cccc(C(=O)N(C)C)c4)c3)n1)[C@@H](CCO)N(S(=O)C(C)(C)C)C2 (stereo not given in full)	none (no result: MITF TRPM1 inh)
COc1ccc(NC(=O)COc2ccc(Br)cc2)c(OC)c1	none
CC1=C(C)CS(=O)N(S(=O)(=O)c2ccccc2)C1 (stereo not given)	ABHD5-PLIN5 inh 58 | ABHD5 PLIN5 conf 72 | HNF4 split-luc 101
Cn1c(=O)[nH]c(=O)c2c1nc(SCC(O)CO)n2Cc1ccccc1Cl (stereo not given)	ABHD5-PLIN5 inh 39 | ABHD5 PLIN5 conf inactive | HNF4 split-luc inactive
CCN(Cc1ccccc1)S(=O)(=O)CCNC(=O)c1ccccc1	none
COc1ccccc1OCCn1c(=O)oc2ccc(C)cc21	none
Fc1ccc(-[n+]2nc(Nc3ccccc3)sc2-c2c3ccccc3cc3ccccc23)cc1	ABHD5-PLIN5 inh 25, Peg3 promoter 53 | ABHD5 PLIN5 conf inactive | HNF4 split-luc inactive

High-throughput results: PubChem, several laboratories
